This is a sample that favours compounds with a hit; in the whole collection about 2.8% have one here.
Pol eta inh – qHTS for Inhibitors of Polymerase Eta; DNA polymerase eta (Homo sapiens), Q9Y253; recombinant Pol eta, fluorescent DNA replication assay; Potency, µM (series often up to 114 µM), inactives show at the top dose activity change, negative = inhibition, usual class: inhibitors; hit rate 1.2% among 390,000; note: potency is the fitted concentration of half-maximal effect; % is set by controls: 0 for no effect and ±100 for the full control effect
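Pol eta (10 nM) was preincubated with compounds for 15 min at room temperature, after which fluorescent replication substrate (50 nM final) was added to start the reaction. Fluorescence was read kinetically at 0 and 10 min.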
Pol kappa inh – qHTS for Inhibitors of Polymerase Kappa | purified Pol kappa, fluorescent DNA synthesis assay, 10 min | Potency, µM (doses to about 107 µM), without a hit: at the top dose activity, negative = inhibition, actives largely listed as inhibitors | hit rate 0.53% among 400,000 | AID 588579, 2011; note: potency is the fitted concentration of half-maximal effect; % is set by controls: 0 for no effect and ±100 for the full control effect
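Pol kappa 10 nM + cpd, 15 min RT; start w/ substrate 50 nM final; fluorescence kinetic read, 0 and 10 min. Neg ctrl: buffer, no enzyme.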
PI4K2A inh – qHTS for small molecular inhibitors of PI4K2A; Phosphatidylinositol 4-kinase type 2-alpha (Homo sapiens), Q9BTU6; purified PI4K2A, ADP-Glo luminescence, 1 h; hits give low values; activity change, negative = inhibition, % at 76.9 µM; hit rate 0.13% among 420,000; in the data active = activity change below about -50%; inconclusive = mostly about -30% to -49%;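 note: -100% = wells without enzyme as full effect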
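ADP-Glo luminescence measured ADP generated by PI4K2A enzyme (4 ug/mL before mixing) with 1.2 mM PI substrate (pre-mix) and 300 microM ATP (pre-mix). Tris pH7.5 buffer with MgCl2, Triton X-100; 1 h reaction at ambient temperature.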
POLB inh – qHTS Assay for Inhibitors of DNA Polymerase Beta. P06746. Pol beta primer extension/strand displacement, fluorescence kinetic. Potency, µM (series often up to 114 µM), inactives show top-dose activity change, negative = inhibition, actives largely listed as inhibitors. hit rate 1.3% among 340,000. AID 485314, 2010; note: potency is the fitted concentration of half-maximal effect; % is set by controls: 0 for no effect and ±100 for the full control effect
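Values derive from four-parameter Hill fits of normalized kinetic data: reads at 0 and 10 min following addition of 50 nM substrate to 10 nM Pol beta preincubated 15 min with compound.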
PI5P4K alpha inh – qHTS for Inhibitors of phosphatidylinositol 5-phosphate 4-kinase (PI5P4K); AID 652105, 2013; max response, %; hit rate 1.2% among 330,000; Phosphatidylinositol 5-phosphate 4-kinase type-2 alpha (Homo sapiens), P48426; PI5P4Kalpha enzyme, ADP-Glo luminescence, 60 min; hits give low values; active = max response of -50% or lower; inconclusive = between -30% and -50%; inactive = -30% or higher; note: value at the top dose of about 77 µM; % is set by controls: 0 for no effect and ±100 for the full control effect
Target sequence (P48426 whole entry, looked up): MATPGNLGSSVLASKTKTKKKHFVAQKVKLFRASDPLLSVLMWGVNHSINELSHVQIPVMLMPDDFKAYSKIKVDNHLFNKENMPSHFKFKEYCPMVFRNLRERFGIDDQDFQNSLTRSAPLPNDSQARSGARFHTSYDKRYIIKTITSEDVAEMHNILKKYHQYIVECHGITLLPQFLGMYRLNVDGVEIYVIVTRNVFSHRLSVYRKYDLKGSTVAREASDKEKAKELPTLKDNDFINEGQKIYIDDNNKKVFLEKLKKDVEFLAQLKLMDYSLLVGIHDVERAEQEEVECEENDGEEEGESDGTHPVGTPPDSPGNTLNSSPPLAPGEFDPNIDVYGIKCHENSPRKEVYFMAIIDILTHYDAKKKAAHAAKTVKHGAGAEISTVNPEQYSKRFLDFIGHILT
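Luminescence from ADP-Glo served as readout of PI5P4Kalpha activity in a qHTS format. Reaction: enzyme, substrate, compound, ATP at 5 microM final, 60 min at RT.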
Pol iota inh – qHTS for Inhibitors of Polymerase Iota | Pol iota fluorescent replication assay, 10 min | Potency, µM (doses to about 115 µM), inactives show at the top dose activity, negative = inhibition, most hits filed as inhibitors | hit rate 1% among 390,000 | AID 588590, 2011; note: potency is the fitted concentration of half-maximal effect
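Fluorescent replication assay read twice, at 0 min and 10 min after adding 50 nM (final) substrate. Enzyme (10 nM) and compounds were first incubated 15 min at room temperature; enzyme-free buffer wells were negative controls.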
ADP-Glo counter – qHTS for Inhibitors of PI5P4K: ADP-Glo counter assay; Potency, µM (series often up to 76.9 µM), without a hit: at the highest dose activity change, negative = inhibition, actives largely listed as inhibitors; ADP-Glo detection counter-screen, luciferase luminescence, no enzyme; shares compounds with PI5P4K alpha inh; 1,100 tested, under 10 active
Numbers without * were called inactive; ? = inconclusive; / = no result given; [ ] = another dose, or the depositor's remark. Unless noted, calls come from the whole dose curve; as a rule, active = well fitted curve in the direction sought with a large enough effect; inconclusive = small, poorly fitted or top-dose-only effect, or another doubt; inactive = no such curve, though single readings can be large; an effect the other way counts as inactive or inconclusive.

SMILES	Pol eta inh	Pol kappa inh	PI4K2A inh	POLB inh	PI5P4K alpha inh	Pol iota inh	ADP-Glo counter
Cc1ccc(SCC(CC(C)C)N2CCN(C)CCC2=O)cc1 (stereo not drawn)	/	3%	/	/	/	1%	/
Cc1cc(Cn2cnc3c(cnn3C(C)(C)C)c2=O)ccc1F	/	1%	/	/	/	-5%	/
O=C(NCc1cccs1)O[C@H]1CC[C@@]23CCCN2C(=O)CCC[C@H]3C1	/	/	-3	/	/	/	/
O=C(c1cc(-c2ccccc2)on1)N1CCC(Oc2cccnc2)CC1	/	/	2	/	/	/	/
CCOC(=O)CSc1nnc(-c2cc(OC)c(OC)c(OC)c2)o1	-4%	7%	-7	44%	-1	-2%	/
O=C(Nc1ccccc1)c1ccccc1NS(=O)(=O)c1ccc(Cl)s1	-12%	-3%	3	-22%	-4	3%	/
CC1CCN(C(=O)c2ccc(COc3ccccc3Cl)o2)CC1	-15%	-7%	2	-3%	-55*	-10%	-1%
O=C(NCc1ccccc1)OCCN1C(=O)CCC12CCC(c1ccc(Cl)cc1)CC2 (stereo not drawn)	/	/	2	/	/	/	/
COc1ccc(C(=O)c2no[n+]([O-])c2C(=O)c2ccc(OC)cc2)cc1	-7%	-19%	4	13%	-15	?	/
CC(=O)Oc1ccc(C(=O)Nc2cccc(C(=O)NC(C)(C)C)c2)cc1	-10%	3%	0	-14%	?	56%	/
Cc1ccc(CNC(=O)CCS(=O)(=O)c2ccc(Cl)cc2)cc1	-12%	2%	-3	1%[57.1 µM]	-94*	9%	-10%
COc1ccc(/C=N/c2oc(C)c(C)c2C#N)c(OC)c1	-17%	3%	3	13%	0	30%	/
COn1c(=O)c(=O)n(O)c2ccccc21	1%	-20%	5	0%	-11	-3%	/
COc1ccccc1N1CCN(S(=O)(=O)c2ccc3c(c2)CCC(=O)N3)CC1	/	/	0	/	/	/	/
O=C1Nc2ccc(S(=O)(=O)NCc3ccccn3)c3cccc1c23	20µM*	?	-1	1%	-60*	50µM*	-8%
Cc1ccc(NC(=O)c2cc(NC(=O)c3ccccc3C(=O)O)ccc2N2CCCCC2)cc1	-19%	-1%	4	-19%	-52*	13%	-3%
O=S(=O)(Nc1nccs1)c1cc(Cl)ccc1Cl	25µM*	0%	7	-2%	-51*	?	-1%
Cn1c(CNC(=O)CSc2nc(-c3cccc(Cl)c3)nc3cc(=O)[nH]n23)nc2ccccc21	-11%	-28%	-3	?	/	?	/
COc1cc2c(C#N)c(N3CCCCC3)nc(N)c2c(N)n1	?	-10%	0	10%	-28	?	/
O=C(NCC1CC1)c1ccc(Nc2nc3ccc(Br)cc3[nH]2)cc1	?	4%	-4	9%	-56*	?	3%
Cc1ccc(N2CSC3=C(C#N)C(c4cccs4)CC(=O)N3C2)cc1 (stereo not drawn)	-20%	?	-6	?	-60*	?	-3%
O=c1oc2ccccc2cc1-c1csc(Nc2nc3c(F)cccc3s2)n1	?	-2%	-1	20%	-55*	3%	-5%
CC1CCCCC12NC(=O)N(CC(=O)Nc1sc3c(c1C(N)=O)CCC3)C2=O (stereo not drawn)	18µM*	-37%	-8	32µM*	-60*	?	0%
COc1ccc(-c2ccc(OC)c(C3C4C=CCCC4(C)C(=O)N3Cc3ccccc3)c2)cc1 (stereo not drawn)	/	-22%	/	/	/	-3%	/
O=C(NCc1ccco1)c1cccc(Nc2nc3ccc(Br)cc3[nH]2)c1	-10%	0%	1	-12%	-1	-14%	/
SMILES	Pol eta inh	Pol kappa inh	PI4K2A inh	POLB inh	PI5P4K alpha inh	Pol iota inh	ADP-Glo counter
O=S(=O)(c1ccccc1)N1N=C(c2cccs2)CC1c1ccc(Br)cc1 (stereo not drawn)	-7%	6%	0	1%	-55*	?	5%
CN(Cc1ccccc1)S(=O)(=O)c1cccc(C(=O)OCc2ccccc2)c1	/	/	-1	/	/	/	/
COC(=O)[C@H](CC(C)C)NC(=O)c1ccc(NC[C@@H](N)CS)cc1-c1cccc2ccccc12	/	-5%[60.1 µM]	/	/	/	/	/
NS(=O)(=O)c1ccc(NC(=O)c2ccc(S(=O)(=O)N3CCc4ccccc43)cc2)cc1	-21%	0%	0	0%	-66*	?	-3%
Cc1n[nH]c(=S)n1/N=C/c1ccc(-c2ccccc2[N+](=O)[O-])o1	3%	-1%	5	9%	-1	5%	/
CN(C)c1ccc(O)c2c1CC1CC3C(N(C)C)C(=O)C(C(N)=O)=C(O)[C@@]3(O)C(=O)C1=C2O (stereo partly drawn)	-2%	?	1	/	0	?	/
Cc1[nH]c2ccccc2c1/C=N/NC(=O)c1cccc(Br)c1	?	-8%	1	?	-3	42%	/
CCn1c(=S)[nH]c2scc(-c3cccs3)c2c1=O	-3%	-17%	-6	-1%	-53*	-17%	3%
COC(=O)c1c(NC(=O)CN2CCC3(O)CCCCC3C2c2ccc(OC)cc2OC)sc(C)c1C (stereo not drawn)	?	-18%	-3	-5%	-51*	8%	7%
COc1ccc(C(=O)NCCSc2ccccc2)cc1OC	-6%	-4%	-19	-15%	-87*	68%	-12%
CC1=C(C(=O)OCc2ccccc2)C(c2ccccc2Cl)NC(=O)N1C (stereo not drawn)	-6%	-13%	11	-1%	3	71%	/
COc1ccccc1CN1CCC2(CC1)CCN(S(=O)(=O)c1ccccc1)CC2	/	-6%[60.1 µM]	/	/	/	/	/
COc1ccc(OC)c(NC(=O)C2=C(C)C(=O)OC23CCCCCC3)c1	-10%	5%	-5	-1%	/	39%	/
O=C(CSc1nnc(-c2ccc(OC(F)F)cc2)o1)NC(=O)NCc1ccco1	?	-29%	-10	45µM*	-54*	79µM*	-3%

Compound activity deposited in PubChem BioAssay by National Center for Advancing Translational Sciences (NCATS).
